What all share (assay): NCI-60 one-dose screen, 48 h (100 = growth as untreated, 0 = no growth, -100 = all killed)
Common to all, as to conditions: 10 µM unless noted

The subject of assay [1] is SK-MEL-2 melanoma.
Assay [2] relates to EKVX NSCLC.
Assay [3] deals with SN12C renal.
In assay [4] the test system is UO-31 renal.
Assay [5] concerns TK-10 renal.
The subject of assay [6] is ACHN renal.
The test system of assay [7] is CAKI-1 renal.
The subject of assay [8] is A498 renal.
In assay [9] the test system is CCRF-CEM leukemia.
The test system of assay [10] is MOLT-4 leukemia.

The panel holds about 83,000 compounds, 20% with a hit somewhere; the sample as a whole holds those more often.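 Step 1: grow cells in 96-well plates. Step 2: add test compound at a single concentration. Step 3: incubate 48 h. Step 4: record percent growth.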 A number with no mark means an inactive call. Calls of active or inactive are those of the source. Rule for the calls: active = growth percent below 10; inactive = the rest.

Results on 14 compounds are retold here after PubChem BioAssay (NCI).

For the compound `Cc1cccc(-n2c(C)nc3ccc(N4CCCNC4=O)cc3c2=O)c1`, the growth in assay [1] is 106%; in assay [2] it was 99.5%; in [3], 98%; in assay [4] it was 88.7%; in assay [5], 104%; in assay [6], 111%. Also, the growth was 99.8% in assay [7], 90.1% in [8], 106% in [9] and 110% in assay [10].
For `CN1CCCc2cc(/C=C3/SC(=S)N(CCc4ccc(O)cc4)C3=O)ccc21`, the growth in assay [1] is 98%; in assay [2], 93.7%; in assay [3], 77.3%; in assay [4] it was 52.4%; in assay [5], 114%; in assay [6] it was 87.3%. For the same compound, the growth in assay [7] is 58.8%; in assay [8] it was 73.5%; in assay [9] it was 14.8%; in [10] it was 51%.
As to `CCCCNC1=C(OCC)C(=O)c2ccccc2C1=O`, the growth in assay [1] is 104%; in assay [2], 104%; in [3], 97.2%; in assay [4] it was 91.5%; in assay [5], 145%; in assay [6] it was 105%. Besides, the growth is 110% in [7], 37.4% in assay [8], 100% in assay [9] and 108% in assay [10].
Consider `OC(c1ccccc1)(c1ccccc1)c1ccccc1-c1ccccc1`, for which the growth in assay [1] was 103%; in [2], 115%; in assay [3], 89%; in assay [4], 78.5%; in [5], 89.8%; in assay [6], 99%. Moreover, the growth was 84.2% in [7], 81.5% in assay [8], 92.9% in assay [9] and 84% in assay [10].
With `CCCn1c(=S)sc2c1nc(C)n1c(Nc3ccccc3)nnc21`, the growth was -0.18% (active) in [1]; 36.6% in assay [2]; 55.6% in assay [3]; 71.6% in assay [4]; 86.7% in [5]; 82.8% in [6]. The growth was 93.9% in assay [7], 57.2% in assay [8], 66.3% in assay [9] and 31.1% in [10].
In the case of `Cn1cc(-c2csc(-c3cn(C(=O)OC(C)(C)C)c4ccccc34)n2)c2ccnc(Cl)c21`, the growth in assay [1] is 96.5%; in assay [2], 62.8%; in assay [3] it was 55.1%; in [4] it was 58.4%; in assay [5] it was 52.8%; in assay [6], 32.7%. In addition, the growth is 80% in [7], 88.4% in assay [8], 61.7% in assay [9] and 66.8% in assay [10].
In the case of `CCOc1ccc(NC(=O)c2cc(OC)c(OC)c(OC)c2)cc1`, the growth in assay [1] was 16.1%; in assay [2] it was 54.1%; in assay [3], 56%; in [4], 52%; in assay [5], 60.3%; in [6], 55.9%. Moreover, the growth was 39.8% in assay [7], -0.366% (active) in [8], 27.9% in assay [9] and 31.6% in [10].
Regarding `CCCCCCCCCCCCCCCCCCOc1ccccc1CC(=O)NCC[N+]1(C)CCOCC1`, the growth in [1] is 74.6%; in assay [2], 91.3%; in assay [3], 40.5%; in assay [4] it was 77.3%; in assay [5], 7.69% (active); in assay [6] it was 84.5%. Besides, the growth in assay [7] was 98.6%; in assay [8], 67.4%; in [9] it was -36.4% (active); in assay [10] it was 14.6%.
With `CS(=O)(=O)Cc1cnc(C2OCCO2)s1`, the growth in assay [1] is 122%; in assay [2], 99%; in assay [3], 114%; in assay [4], 92%; in [5], 93.8%; in [6], 96.8%. Also, the growth was 97.7% in assay [7], 116% in assay [8], 138% in assay [9] and 140% in assay [10].
With `CC(C)CCC[C@@H](C)C1CCC2C3CCC4=C/C(=N/OCCN(C)C)CC[C@]4(C)C3CC[C@@]21C` (stereo not given in full), the growth in assay [1] is 83.7%; in [2], 94.7%; in [3] it was 92.6%; in assay [4], 61.7%; in [5], 70.4%; in [6], 88.9%. Further, the growth in assay [7] is 79.9%; in assay [8], 80.8%; in assay [9], 26.6%; in assay [10], 49.2%.
In the case of `COc1ccc2nc3cc(Cl)ccc3c(NCCN)c2c1`, the growth in assay [1] was 98.5%; in assay [2], -47.5% (active); in [3] it was -60.4% (active); in assay [4] it was -19.4% (active); in assay [5], -76.2% (active); in assay [6], -91.7% (active). Moreover, the growth in [7] was -96.5% (active); in [8], 55.5%; in [9] it was -13.3% (active); in [10], -40.9% (active).
Take `COc1cc(/C=N/Nc2ccccc2F)cc(OC)c1OC`: the growth is 90.2% in [1]; 87.4% in assay [2]; 97.1% in [3]; 68.8% in assay [4]; 157% in [5]; 81.3% in assay [6]. In addition, the growth in assay [7] is 50.8%; in [8], 92.8%; in assay [9] it was 75.2%; in assay [10] it was 83.9%.
Turning to `Cc1c2cnccc2c(C)c2c1c1cc(C3OCCCO3)ccc1n2C`, the growth in assay [1] is -67.5% (active); in assay [2], 3.53% (active); in assay [3], -10.2% (active); in [4], -7.3% (active); in [5], -14.5% (active); in assay [6], -12.1% (active). Moreover, the growth in assay [7] was 8.13% (active); in assay [8], -56.6% (active); in assay [9] it was -6.77% (active); in assay [10], -4.85% (active).
As for `N#C/C(=C\c1ccc(Cl)cc1Cl)C(=O)Nc1ncc(Cc2ccc(Cl)c(Cl)c2)s1`, the growth in assay [1] is 88.8%; in [2], 96.1%; in assay [3], 92.2%; in assay [4], 65.7%; in assay [5] it was 80.7%; in assay [6], 47.7%. Further, the growth in assay [7] is 52.3%; in [8], 101%; in assay [9], 87.7%; in assay [10], 92.9%.
